Source: PubChem BioAssay
Most compounds without a hit are left out; they make up all but 19% or so of the library.
TDP1 cell CPT = growth inhibition of DT40 Tdp1-/-;hTDP1 cells with camptothecin (screen for TDP1 inhibitors); AID 686979; 12% of 420,000 active; Potency, µM (series often up to 46.2 µM), for inactives: at the highest dose activity change, negative = growth inhibition, actives largely listed as inhibitors; chicken DT40 Tdp1-/-;hTDP1 cells + 20 nM CPT, ATP luminescence, 48 h; also: potency is read from the fitted curve at half-maximal effect; nearly all actives have a fitted effect of over 55% in size
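Cell growth measured by CellTiter-Glo luminescence after a minimum 48 h, 37 C compound exposure with 20 nM CPT in Tdp1-knockout DT40 cells stably expressing hTDP1, seeded 400/well; qHTS titration format.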
DT40 TDP1 no CPT = qHTS for Inhibitors of human tyrosyl-DNA phosphodiesterase 1 (TDP1): qHTS in cells in absence of CPT | DT40 Tdp1-/- hTDP1 cells, no CPT, ATP luminescence, 48 h | Potency, µM (doses to about 46.2 µM), without a hit: at the top dose activity change, negative = growth inhibition, most hits filed as inhibitors | 15% of 420,000 active | AID 686978, 2013; also: potency is read from the fitted curve at half-maximal effect; nearly all actives have a fitted effect of over 55% in size
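Cells were dispensed at 400 per well, compounds added by pin tool, plates incubated ≥48 hr at 37 °C, then CellTiter-Glo added for 30 min at room temperature before luminescence reading. Line: DT40 Tdp1-/- complemented with hTDP1; camptothecin omitted.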
IL-1B inflam inh = inflammasome signaling inhibition, IL-1 beta readout. THP-1 LPS/ATP IL-1B secretion, AlphaLISA, 16 h; active compounds read low. 4.7% of 360,000 active. activity change, % at 57.5 µM; in the data active = activity change below about -50%; inconclusive = mostly about -30% to -49%
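THP-1 cells pretreated 1 hr with compounds (up to 57.5 uM final), then stimulated with LPS (250 ng/mL final) plus ATP (1.25 mM final); secreted IL-1B measured by AlphaLISA after 16 hr, decreased signal indicating inhibition.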
HT1080 IDH1KD tx = HT-1080 IDH1 knockdown cell toxicity (counter line); HT-1080 IDH1 knockdown viability, ATP luminescence, 48 h; Potency, µM (top dose mostly 46.1 µM), for the others: at the top dose activity, negative = toxicity, hits mostly cytotoxic; 2% of 360,000 active;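 also: potency is read from the fitted curve at half-maximal effect; 0% = DMSO wells and -100% = cell-free medium wells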
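Knockdown cells (IDH1KD HT-1080) received compounds 2 h after plating at 750 cells/well and were kept 48 h at 37 °C in 5% FBS RPMI. A CellTiter-Glo luminescence read gave % activity for curve fitting.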
HT1080-NT tox = kills 2HG-producing HT-1080-NT fibrosarcoma cells; HT-1080-NT fibrosarcoma viability, CellTiter-Glo ATP luminescence, 48 h; Potency, µM (doses to about 46.1 µM), for inactives: at the highest dose activity, negative = less viability, usual class: cytotoxic; AID 686970; 1.6% of 360,000 active;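 also: NT is the 2HG producing partner of a matched IDH1 knockdown line; potency is read from the fitted curve at half-maximal effect; 0% = DMSO-treated cells and -100% = media-only wells without cells; nearly all actives have a fitted effect of over 55% in size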
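Viability by CellTiter-Glo luminescence after 48 h compound exposure at 37C of HT-1080-NT cells (750/well, RPMI, 5% FBS). % activity scaled between DMSO wells and medium-only wells, then curve-fitted and categorized by curve class.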
Numbers without * were called inactive; i = inactive; ? = inconclusive; . = no result shown; [ ] = another dose, or the depositor's remark. Unless noted, calls follow the shape of the dose curve; as a rule, active = well fitted curve in the direction sought with a large enough effect; inconclusive = small, poorly fitted or top-dose-only effect, or another doubt; inactive = no such curve, though single readings can be large; an effect the other way counts as inactive or inconclusive. Unless noted, % is scaled to controls: 0 for no effect and ±100 for the full control effect.

SMILES	TDP1 cell CPT	DT40 TDP1 no CPT	IL-1B inflam inh	HT1080 IDH1KD tx	HT1080-NT tox
Cn1c(Cl)cnc1C(O)c1ccccc1 (stereo unspecified)	-4.6%	1.0%	2.9	-5.2%	9.7%
CC(C)(C)Sc1ccc([N+](=O)[O-])cc1C(=O)Nc1ccncc1	3.6%	-25.4%	-12.9	-11.4%	2.5%
COc1ccc(NC(=O)N2CCN(c3nc4ccccc4n3C(C)C)CC2)cc1	?	-27.5%	-0.7	-7.3%	-19.5%
Cc1c(O)c(CN2CCCC2)cc2c1oc(=O)c1ccccc12	?	?	-13.7	9.0%	14.8%
Cc1cc(/C=C(\C#N)C(=O)OCC(=O)Nc2ccc(OC(F)F)cc2)c(C)n1CC(C)C	?	?	-4.2	9.4%	12.4%
CCN(CC)CCCNC(=O)/C(=C\c1cccn1C)NC(=O)c1cccs1	1.6%	-3.5%	-9.7	-0.3%	-1.9%
CCOc1ccc(NC(=O)Cn2c(=O)n(CC(=O)NCc3ccccc3Cl)c(=O)c3sccc32)cc1	4.2%	-14.4%	.	.	.
CN(CC(=O)Nc1ccc(OC(F)(F)F)cc1)C(=O)/C=C/c1ccco1	?	23.1µM*	-21.4	0.0%	-4.8%
COc1cc(CNCc2ccccn2)ccc1OCc1cccc(Cl)c1	?	?	-79.6*	-17.8%[9.24 µM]	?
CSc1ccc(/C=N/NC(=O)c2cc(O)cc(O)c2)cc1	-7.0%	2.9%	-2.3	-14.6%	-20.2%
CCN(CC(=O)Nc1ccc(S(=O)(=O)N2CCCCC2)cc1)Cc1ccccc1	11.6µM*	?	-1.4	-18.2%	2.9%
O=C(NCCc1ccccc1)c1cccs1	-17.4%	-7.2%	0.0	-4.4%	2.1%
COc1ccc(NC(=O)CSc2n[nH]c(C(C)C)n2)c([N+](=O)[O-])c1	-17.8%	?	-66.9*	2.5%	-2.7%
Cc1cccc(C(O)c2ncc(-c3cccc(C(F)(F)F)c3)[nH]2)c1C (stereo unspecified)	?	?	-12.3	?	-24.0%
O=[N+]([O-])c1cc([N+](=O)[O-])c(Oc2cncc(Cl)c2)cc1NC1CCCCCCC1	23.1µM*	14.6µM*	2.4	15.3%	14.1%
CCOC(=O)c1cc(C)n(CC2CCC(C(=O)Nc3ccc(OC)c(OC)c3)CC2)c1C (stereo unspecified)	-22.5%	-18.4%	.	.	.
CC(=O)ON(C(C)=O)S(=O)(=O)c1ccc(Cl)cc1	6.3%	2.3%	.	.	.
O=C1NC[C@H](Cc2ccccc2)N(C[C@@H]2CCCN2C[C@H](Cc2ccc(O)cc2)N2C[C@H](Cc3ccc(O)cc3)N(CCc3ccccc3)C(=O)C2=O)C1=O	3.2%	-5.2%	-19.6	7.2%	-3.7%
Cc1ccc(-c2n[nH]c3c2C(c2cccc(O)c2)N(c2ccc(C(=O)O)cc2)C3=O)cc1 (stereo unspecified)	2.7%	16.4%	44.6	0.0%	29.0%
CCn1c(CNC(=O)c2ccc(OC)cc2)nnc1SCC(=O)Nc1ccccc1	12.5%	-11.0%	.	.	.
CC(C)CCn1c(CN2CCN(c3cccc(Cl)c3)CC2)nc2c1c(=O)n(C)c(=O)n2C	?	23.1µM*	43.8	1.6%	18.2%
O=C(CN1CCN(Cc2ccccc2)CC1)Nc1cccc(S(=O)(=O)N2CCCCCC2)c1	?	?	-68.8*	?	-25.9%
C=C1C(=O)OC2C1CCC(C)C1C=CC(=O)C12C (stereo unspecified)	3.26µM*	2.91µM*	-67.7*	20.6µM*	?
CCOc1ccc(CCNC(=O)CSc2cc(=O)n(CC)c3ccccc23)cc1OCC	?	?	-0.5	-16.3%	-1.1%
Cc1ccc(O)c(NC(=O)Cc2ccc3ccccc3c2)c1	4.6%	8.3%	-65.3*	-14.0%	?
SMILES	TDP1 cell CPT	DT40 TDP1 no CPT	IL-1B inflam inh	HT1080 IDH1KD tx	HT1080-NT tox
Cc1[nH]c2c(ccc3cccnc32)c1C	15.8%	-26.7%	.	0.3%	0.7%
CC(=O)c1ccc(NS(=O)(=O)c2cccc3cccnc23)cc1	?	?	3.5	0.0%	-0.1%
CCCNC(=O)CCn1c(-c2ccc(C)cc2)cc(C(=O)OCC)c1C	?	?	-16.4	4.6%	4.0%
COc1ccc(CNC(=O)COC(=O)c2ccc(C(=O)c3ccccc3)cc2)cc1	-18.2%	-10.2%	6.9	-3.7%	-1.0%
CCN=C1S/C(=C\c2ccc(O)c(OCC)c2)C(=O)N1CC	25.9µM*	20.6µM*	i	-24.3%	-17.6%
CCOC(=O)C1CCN(C(=O)COC(=O)CNC(=O)c2ccc(OC)cc2)CC1	4.3%	-8.9%	0.0	22.6%	7.7%
CCc1ccc(S(=O)(=O)NCc2nc3cccnc3n2Cc2ccccc2Cl)cc1	?	14.6µM*	.	.	.
O=[N+]([O-])c1cc(-c2n(-c3ccccn3)c3ccccc3[n+]2-c2ccccn2)ccc1Cl	16.4µM*	23.1µM*	-14.9	-2.2%	-2.5%
COCCN(CCOC)c1ncc(Cl)c(C(=O)c2c(C)cc3ccccn23)n1	?	20.6µM*	-6.8	4.5%	8.0%
Cc1ccc(/C=C/C(=O)NC2CCCCCCC2)o1	2.59µM*	3.66µM*	-103.9*	?	-2.3%
COc1ccc(S(=O)(=O)NCCc2nnc3ccc(SCC(=O)Nc4ccc(C(F)(F)F)cc4)nn23)cc1	?	23.1µM*	.	.	.
CCc1nnc2c(NCCc3ccccc3)nc3ccccc3n12	1.7%	-26.1%	30.1	3.5%	-2.2%
Cc1cccc(C)c1OCC(=O)N1CC2(C)CC1CC(C)(C)C2 (stereo unspecified)	?	14.1µM*	-9.4	-10.8%	-4.8%
CCC(=O)N1CCc2cc(S(=O)(=O)NCCC(=O)N3CCN(c4ccccc4)CC3)ccc21	?	20.6µM*	14.1	-0.4%	-5.3%
CCOC(=O)c1ccc(NC(=S)N(Cc2cccnc2)Cc2ccco2)cc1	-2.8%	?	-3.0	-15.4%	-3.1%
CN1C(=O)C(CC(=O)NCCc2ccccc2)N(NC(=O)c2ccc(Cl)cc2)C1=S (stereo unspecified)	?	?	-12.7	-3.7%	-7.1%
CCOC(=O)C1=CCN(S(=O)(=O)c2ccccc2Br)C1c1cccc(F)c1 (stereo unspecified)	?	?	15.0	-28.8%	-26.9%
